The structures appear in SMILES notation. Hit rate of the full screen: of about 330,000 compounds, about 1,900 (0.58%) were called active. Roughly 4% stayed inconclusive and do not appear here. The list is a sample of the results. Results with a measured potency or affinity are listed apart. Unmarked numbers belong to inactive results. Cut-off read from the data, not from the text of the source: inconclusive = inhibition above about 70% without an active follow-up result; inactive = below that.

From PubChem BioAssay AID449762 (Southern Research Specialized Biocontainment Screening …, 2010) come the findings set out here.

The nature of the assay: M. tuberculosis growth inhibition, HTS (AID 449762).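 Note: bacterial growth assessed after seven days of incubation.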 The note with it: M. tuberculosis H37Rv growth inhibition, 7H9 media; at 25 µM; hits give high values.
Broadly, the inhibition is the change of the read-out against control, counted positive when it falls. As to `O=C(COc1ccc([N+](=O)[O-])cc1)NNC(=S)NC(=O)c1ccc(Br)cc1`, the inhibition is 10.5%.

For `Cc1ccc(S(=O)(=O)N(C)c2ccc(OCC(=O)OCc3c(C)noc3C)cc2)cc1`, the inhibition was 47.9%.

Turning to `Cc1ccc(S(=O)(=O)N(C)c2ccc(OCC(=O)OCC(=O)N(CC#N)c3ccccc3)cc2)cc1`, the inhibition is 15.9%.

For the compound `COc1ccc2[nH]cc(C3=CCNCC3)c2c1`, the inhibition was 67.9%.

Regarding `CN1CC=C(c2c[nH]c3ccccc23)CC1`, the inhibition is -13.7%.

As for `CCOc1cc(C2C3=C(CC(C)(C)CC3=O)N(CCCOC)C3=C2C(=O)CC(C)(C)C3)ccc1OC`, the inhibition is 1.22%.

Consider `CC(=O)Nc1ccc2c(c1)nc1n2CCOC1`, for which the inhibition was 8.99%.

In the case of `Cc1ccc(N(CC(=O)Nc2cc(Cl)ccc2Oc2ccccc2)S(C)(=O)=O)cc1C`, the inhibition is 13.8%.

Take `Cc1nn(-c2ccccc2)c(N)c1N=Nc1ccccc1`: the inhibition was -2.88%.

Regarding `Cc1nn(-c2ccccc2)c(N)c1N=Nc1ccc2ccccc2c1`, the inhibition was 56.7%.

For the compound `O=c1c2sccc2nc(SCc2ccc([N+](=O)[O-])cc2)n1Cc1ccccn1`, the inhibition is 4.82%.

Consider `O=C(CSc1nnnn1-c1ccc2c(c1)OCCO2)N1CCc2ccccc21`, for which the inhibition is 5.18%.

In the case of `O=C(CCc1n[nH]c(=O)[nH]c1=O)N1CCOCC1`, the inhibition is -14.1%.

For `CCCNC(=O)c1cccc(COc2ccccc2OC)c1`, the inhibition was 3.61%.

As to `Cc1nc2ccccn2c(=O)c1CCN1CCC(C(=O)c2ccc(F)cc2)CC1`, the inhibition was -4.74%.

Regarding `Cc1nc2sccn2c(=O)c1S(=O)(=O)N1CCN(c2ccc(F)cc2)CC1`, the inhibition was 8.78%.

Consider `CCCNC(=S)N(Cc1cc2cc(C)ccc2n2nnnc12)CC(C)(C)CN(C)C`, for which the inhibition is 18.8%.

Take `CNCCNC[C@H](Cc1cccc2ccccc12)NCCc1ccccc1`: the inhibition is -2.82%.

Regarding `CSCC[C@H](NC(=O)OC(C)(C)C)C(=O)NCC1CCC(C(=O)N[C@@H](Cc2ccccc2)C(=O)O)CC1` (some centres undefined), the inhibition was 2.33%.

Take `C=CCOc1ccccc1CNCCNC(=O)c1nonc1N`: the inhibition was -4.17%.

Turning to `CCCCCOC(=O)Cn1c(SCC(=O)Nc2ccccc2)nc2c1c(=O)[nH]c(=O)n2C`, the inhibition is -7.54%.

Regarding `O=C(c1cc([N+](=O)[O-])ccc1N1CCOCC1)N1CCN(S(=O)(=O)c2ccc(F)cc2)CC1`, the inhibition is -2.15%.

Consider `C/C(=N/NC(=O)c1cc2ccccc2cc1O)c1ccco1`, for which the inhibition was 66.3%.

`C/C(=N\NC(=O)c1cc2ccccc2cc1O)c1cccs1`: the inhibition is -0.54%.

In the case of `N#CCCN(C(=O)COC(=O)c1nc(Cl)ccc1Cl)c1ccccc1`, the inhibition is -6.38%.

Turning to `C=CCn1c(C(C)NC(=O)c2cccs2)n[nH]c1=S` (centres undefined), the inhibition was -3.28%.

As for `CCC(C)Oc1cc(-c2ccnc(Nc3cccc(Cl)c3)n2)ccn1` (centres undefined), the inhibition was 63.7%.

Consider `OCCCNc1nccc(-c2cc(Nc3cccc(Cl)c3)ncn2)n1`, for which the inhibition was 5.56%.

Turning to `Cc1ccc(-c2nnn(CC(=O)N(c3cccc(F)c3)C(C(=O)NC3CCCC3)c3ccncc3)n2)o1` (centres undefined), the inhibition was 0.25%.

Regarding `COCCCNC(=O)CSc1ccc(Cl)cc1`, the inhibition was -2.16%.

For the compound `CCN(c1ccccc1)S(=O)(=O)c1ccc(OC)c(N=N/C(C(=O)Nc2ccccc2)=C(/C)O)c1`, the inhibition was 10.8%.

On to `O=C(NCC(c1ccco1)N1CCOCC1)c1cccc([N+](=O)[O-])c1` (centres undefined), for which the inhibition is 1.76%.

For `CC(C)NCC(O)COC1CCC(C(C)(C)C)CC1` (centres undefined), the inhibition was -7.84%.

As for `CC[C@H](C)[C@@H](CN[C@H](CCCCNC)CNC)NCC1CCCC1`, the inhibition is 4.48%.

Consider `Cc1ccc(C2C3=C(CC(C)(C)CC3=O)OC3=C2C(=O)CC(C)(C)C3)cc1`, for which the inhibition was -4.24%.

As to `Cc1onc(-c2ccccc2)c1C(=O)OCC(=O)N1CCC(C)CC1`, the inhibition is -0.29%.

Consider `CSc1nnc(C)c(/C=C/NOCc2ccc(Cl)cc2)n1`, for which the inhibition is -4.59%.

As to `CCc1ccc2c(c1)cc(CN(C(=S)Nc1ccc(Cl)cc1)C1CC1)c1nnnn12`, the inhibition is -13.5%.

For the compound `Cc1ccccc1-n1cnc2cc(NCc3cccs3)ccc21`, the inhibition is 59.7%.

For `Cn1cnc2cc(NCc3cccs3)ccc21`, the inhibition was 2.02%.

Take `CCn1c(SC(C)C(=O)N2CCOCC2)nc2sc(C)c(C)c2c1=O` (centres undefined): the inhibition was -0.24%.

For `CCC(C)[C@H](NC(=O)C1CC(=O)N(c2ccc3c(c2)OCCO3)C1)C(=O)NC1CCCC1` (some centres undefined), the inhibition is -2.76%.

As to `CN(CCC#N)C(=O)COC(=O)c1ccc2c(c1)C(=O)N(C1CCCCC1)C2=O`, the inhibition was 11.1%.

Consider `O=C(O)COc1ccc(NC(=O)c2ccc3c(c2)C(=O)N(C2CCCCC2)C3=O)cc1`, for which the inhibition is -5.81%.

With `CCC(=O)Nc1ccc2c(c1)C(=O)N(C1CCCCC1)C2=O`, the inhibition is 12.2%.

For the compound `COC(=O)c1ccc2c(c1)C(=O)N(C1CCCCC1)C2=O`, the inhibition is 48.9%.

Regarding `Clc1cccc(C2CCN(Cc3nc(CC4CC4)no3)C2)c1` (centres undefined), the inhibition was 16.3%.

For `COc1ccc(NCc2nnc(SCc3ccc(Cl)cc3)n2-c2ccccc2)cc1`, the inhibition is -5.4%.

Turning to `CCOC(=O)CSc1nnc(CNc2cccc(Cl)c2)n1-c1ccccc1`, the inhibition was -7.68%.

For `Cc1ccccc1S(=O)(=O)Cc1ccc(C(=O)NCCCOC(C)C)o1`, the inhibition was 2.68%.

As for `CN(CC(=O)Nc1ccccc1Cl)C(=O)COC(=O)c1ccc(=O)n(Cc2ccccc2)n1`, the inhibition was 0.91%.

With `CC(=O)N(Cc1nc2sc(C)c(C)c2c(=O)[nH]1)C1CCCC1`, the inhibition is -3.15%.

As to `Cc1sc2nc(CN(C(=O)NC3CCCCC3)C3CCCCC3)[nH]c(=O)c2c1C`, the inhibition was 26.1%.

Regarding `O=C(Cc1ccc(F)cc1)N(c1ccccc1)C1C=CS(=O)(=O)C1` (centres undefined), the inhibition was -6.47%.

As for `CCn1cc(C2C(C(=O)Nc3cc(C)ccn3)=C(C)NC3=C2C(=O)CC(C)(C)C3)c(C)n1` (centres undefined), the inhibition was 1.96%.

As for `CCCCCCn1c(=O)c(C(=O)Nc2ncccc2O)c(O)c2ccccc21`, the inhibition is 13.4%.

`CCCn1c(=O)c(C(=O)Nc2ncccc2C)c(O)c2ccccc21`: the inhibition was 18.3%.

Consider `CC1(C)CC(=O)C(N=Nc2cccc([N+](=O)[O-])c2)=C(O)C1`, for which the inhibition is 0.73%.

As to `CCN(N=Nc1cccc([N+](=O)[O-])c1)c1cccc([N+](=O)[O-])c1`, the inhibition was 4.11%.
